Among the data in PubChem BioAssay (NCI) are growth values, retold here.

The panel holds about 83,000 compounds, 20% with a hit somewhere; the sample as a whole holds those more often.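 Growth was measured after 48 h exposure to one concentration of compound in 96-well plates. Values under 10 count as active.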 Values without a mark were called inactive. Active and inactive are the calls of the source.

What all share (test): NCI-60 one-dose screen, 48 h (100 = growth as untreated, 0 = no growth, -100 = all killed)
In one test the test system is DU-145 prostate. As to conditions: 10 µM unless noted.
A further test has as its system K-562 leukemia. To be noted: 10 µM unless noted.
The test system of a further test is MALME-3M melanoma. As to conditions: 10 µM unless noted.
Another test deals with MDA-MB-231 breast. To be noted: 10 µM unless noted.
Another test relates to RXF 393 renal. To be noted: 10 µM unless noted.
Another test relates to SF-268 CNS. As to conditions: 10 µM unless noted.
In a further test the test system is SF-295 CNS. As to conditions: 10 µM unless noted.
The subject of a further test is SF-539 CNS. As to conditions: 10 µM unless noted.
In a further test the test system is UACC-257 melanoma. To be noted: 10 µM unless noted.
The next test deals with M14 melanoma. As to conditions: 10 µM unless noted.
The subject of another test is HCT-15 colon. As to conditions: 10 µM unless noted.
A further test has as its system HT29 colon. As to conditions: 10 µM unless noted.
For a further test, the system named is U251 CNS. As to conditions: 10 µM unless noted.
A further test relates to PC-3 prostate. To be noted: 10 µM unless noted.
For a further test, the system named is SK-MEL-5 melanoma. As to conditions: 10 µM unless noted.
In another test the test system is UACC-62 melanoma. As to conditions: 10 µM unless noted.
The subject of another test is LOX IMVI melanoma. To be noted: 10 µM.
For a further test, the system named is SK-MEL-28 melanoma. To be noted: 10 µM unless noted.
For the next test, the system named is SNB-19 CNS. As to conditions: 10 µM unless noted.

In the case of `COc1ccc(-c2nc3cc(C)ccc3n2CC(=O)N=Nc2c(O)[nH]c3ccc(Br)cc23)cc1`, the growth in the test with DU-145 prostate was 16.1%; in the test with K-562 leukemia, 9.75% (active); in the test on MALME-3M melanoma, -59.4% (active); with MDA-MB-231 breast, -28.1% (active); with RXF 393 renal it was -52.7% (active); in the test with SF-268 CNS, 23%. For the same compound, the growth in the test on SF-295 CNS was -61.4% (active); with SF-539 CNS, -67.1% (active); in the test on UACC-257 melanoma it was 1.58% (active); in the test with M14 melanoma, -58.2% (active); with HCT-15 colon it was -66.1% (active); with HT29 colon, -67.4% (active). Moreover, the growth in the test on U251 CNS is -63.1% (active); in the test on PC-3 prostate, 13.9%; with SK-MEL-5 melanoma, -45.6% (active); with UACC-62 melanoma, -42.8% (active); in the test on LOX IMVI melanoma it was -81.9% (active); in the test with SK-MEL-28 melanoma it was -53.8% (active).
For the compound `Cn1cc(-c2cc3nc(-c4cn(C)c5ncccc45)cc(N)n3n2)c2ccccc21`, the growth with DU-145 prostate was 40.9%; in the test on K-562 leukemia it was -34.9% (active); in the test with MALME-3M melanoma it was -47.8% (active); in the test with MDA-MB-231 breast it was -19.9% (active); in the test on RXF 393 renal it was -50.4% (active); in the test with SF-268 CNS it was 15%. For the same compound, the growth was -30.6% (active) in the test on SF-295 CNS; -78.7% (active) with SF-539 CNS; -49.7% (active) in the test with UACC-257 melanoma; 5.56% (active) in the test on M14 melanoma; 9.76% (active) with HCT-15 colon; -6.2% (active) with HT29 colon. The growth in the test with SNB-19 CNS was 37.7%; with U251 CNS, -8.69% (active); in the test with PC-3 prostate, 27.2%; with SK-MEL-5 melanoma, -69.3% (active); in the test on UACC-62 melanoma, -0.244% (active); in the test with SK-MEL-28 melanoma, -22.5% (active).
In the case of `CCOC(=O)c1ccc(Nc2nc(NN)nc(-c3ccc(OC)cc3)c2C#N)cc1`, the growth in the test with DU-145 prostate is 113%; with K-562 leukemia, 1.69% (active); in the test on MALME-3M melanoma, 92.4%; in the test with MDA-MB-231 breast, 85.1%; in the test on RXF 393 renal, 124%; in the test with SF-268 CNS it was 98.2%. For the same compound, the growth is 111% with SF-295 CNS; 110% with SF-539 CNS; 46% in the test on UACC-257 melanoma; 71.6% in the test on M14 melanoma; 106% in the test with HCT-15 colon; 115% in the test with HT29 colon. For the same compound, the growth in the test with U251 CNS is 106%; in the test with PC-3 prostate it was 85.2%; in the test with SK-MEL-5 melanoma, 90.1%; in the test with UACC-62 melanoma, 93.4%; in the test on LOX IMVI melanoma it was 114%; in the test on SK-MEL-28 melanoma, 113%.
As for `CN(C)CCCNC(=O)c1cc(NC(=O)c2cc(NC(=O)c3ccc(/C=C/c4ccccc4)cc3)cn2C)cn1C`, the growth in the test on DU-145 prostate is 57.1%; in the test on K-562 leukemia, -41% (active); in the test with MALME-3M melanoma, 35%; in the test on MDA-MB-231 breast, 65.6%; with RXF 393 renal, 25%; in the test with SF-268 CNS, 48.9%. Also, the growth in the test with SF-295 CNS is 35.2%; in the test on SF-539 CNS, 32.7%; in the test with UACC-257 melanoma, 54.2%; in the test with M14 melanoma it was 48.1%; in the test with HCT-15 colon, 44.3%; in the test on HT29 colon it was 2.73% (active). Moreover, the growth in the test with SNB-19 CNS was 78%; with U251 CNS, -14.9% (active); with PC-3 prostate, 46.6%; with SK-MEL-5 melanoma, 40.3%; in the test with UACC-62 melanoma it was 10.1%; in the test with LOX IMVI melanoma it was -86.1% (active). Further, in the test with SK-MEL-28 melanoma, the growth is 60.2%.
Turning to `CCCCSc1nc(Nc2ccc(S(N)(=O)=O)cc2)c(C#N)c(-c2cc(OC)c(OC)c(OC)c2)n1`, the growth is 54.1% in the test on DU-145 prostate; 3.62% (active) with K-562 leukemia; 8.31% (active) in the test with MALME-3M melanoma; 42.5% in the test with MDA-MB-231 breast; 32.8% in the test on RXF 393 renal; 60.7% in the test on SF-268 CNS. The growth with SF-295 CNS is 24.2%; in the test with SF-539 CNS, 38.1%; with UACC-257 melanoma it was 61.7%; with M14 melanoma it was 33.3%; in the test with HCT-15 colon it was 25.7%; in the test with HT29 colon it was 42%. In addition, the growth in the test on SNB-19 CNS is 54.5%; with U251 CNS, 43.3%; in the test on PC-3 prostate it was 16.7%; in the test with SK-MEL-5 melanoma, 20.5%; with LOX IMVI melanoma, 7.76% (active); with SK-MEL-28 melanoma it was 35.1%.
Take `COc1ccc2[nH]c(=O)c(CSc3nccc(-c4ccc(OC)c(OC)c4)n3)cc2c1`: the growth with DU-145 prostate is 37.4%; in the test on K-562 leukemia it was 11.4%; in the test on MALME-3M melanoma it was -2.09% (active); in the test on MDA-MB-231 breast it was 6.47% (active); with RXF 393 renal, -13.7% (active); in the test on SF-268 CNS, 28%. For the same compound, the growth was -30.4% (active) in the test on SF-295 CNS; 24.7% with SF-539 CNS; 38.9% in the test with UACC-257 melanoma; 47.8% in the test with M14 melanoma; 16.4% with HCT-15 colon; 16.2% in the test with HT29 colon. Also, the growth in the test on U251 CNS is 26%; in the test with PC-3 prostate, 5.92% (active); in the test on SK-MEL-5 melanoma, -1.05% (active); with UACC-62 melanoma, 27.9%; in the test on LOX IMVI melanoma, 24.5%; with SK-MEL-28 melanoma, 42.7%.
For the compound `CC(C)(C)OC(=O)/C=C/c1cccc2c1C(=O)NC(C)(c1cc3cc(Cl)ccc3oc1=O)N2` (stereo unspecified), the growth was 61.1% with DU-145 prostate; 17.1% with K-562 leukemia; 51.2% in the test with MALME-3M melanoma; 67.1% with MDA-MB-231 breast; 10.2% in the test with RXF 393 renal; 51.4% in the test with SF-268 CNS. The growth in the test with SF-295 CNS is 24.9%; in the test on SF-539 CNS, 66.7%; in the test with UACC-257 melanoma, 41.7%; with M14 melanoma, 49.3%; in the test with HCT-15 colon, 40.3%; in the test on HT29 colon, 44.3%. Further, the growth with SNB-19 CNS was 42.1%; in the test on U251 CNS, 42.4%; in the test on PC-3 prostate, 12.5%; in the test on SK-MEL-5 melanoma, 28.4%; in the test with UACC-62 melanoma, 36%; in the test with LOX IMVI melanoma, 41.1%. The growth in the test with SK-MEL-28 melanoma was 53.7%.
On to `Cc1nc(Nc2ncc(C(=O)Nc3c(C)cccc3Cl)s2)cc(N2CCN(CCCNC(=O)COc3ccc(C4CCC(=O)NC4=O)cc3)CC2)n1` (stereo unspecified), for which the growth in the test on DU-145 prostate was 41.9%; in the test with K-562 leukemia, 9.96% (active); in the test on MALME-3M melanoma it was 91.6%; in the test with MDA-MB-231 breast, -4.03% (active); with RXF 393 renal, -51.2% (active); in the test on SF-268 CNS, 43.6%. The growth was 48.3% in the test on SF-295 CNS; 7.74% (active) in the test with SF-539 CNS; 77.9% in the test on UACC-257 melanoma; 60.2% in the test on M14 melanoma; 68.3% in the test with HCT-15 colon; -13.6% (active) with HT29 colon. The growth in the test with U251 CNS is 62.6%; in the test on PC-3 prostate, 44.1%; in the test on SK-MEL-5 melanoma it was 73.7%; with UACC-62 melanoma, 55.4%; in the test with LOX IMVI melanoma, -96.6% (active); in the test with SK-MEL-28 melanoma, 89.4%.
